# Shiga toxin inh – Shiga toxin inhibition | Vero cells, Shiga toxin protein synthesis inhibition reporter | inhibition, % at 38.7 µM | 290,000 compounds, 9.2% hits | AID 2315; in the data active = inhibition mostly above about 28%, no sharp cut-off; inactive = mostly below about 43%; note: 0% is about no effect
# SARS PLP yeast – blocks SARS-CoV papain-like protease in a yeast assay. S. cerevisiae expressing SARS-CoV PLpro, growth rescue. Potency, µM (doses to about 32.9 µM), inactives show top-dose activity, positive = growth rescue, hits mostly activators. 330,000 compounds, 0.19% hits. AID 485353; calls by dose curve; note: potency is the fitted concentration of half-maximal effect; 0% is about no effect; nearly all actives have a fitted effect of over 55% in size
# AMA1-RON2 inh – AMA1-RON2 (P. falciparum) interaction inhibition | 360,000 compounds, 0.2% hits | Potency, µM (highest dose often 58.2 µM), for inactives: at the top dose activity change, negative = inhibition, most hits filed as inhibitors | AlphaScreen AMA1-biotinylated RON2 peptide binding;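 note: potency is the fitted concentration of half-maximal effect; 0% = vehicle wells and -100% = peptide control; nearly all actives have a fitted effect of over 45% in size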
#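 AMA1 (3D7) with his tag at 25 nM final met compounds first, then biotinylated RON2 peptide at 25 nM; detection used donor plus acceptor beads, 10 µg/mL apiece, read by AlphaScreen after 30 min at room temperature.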
# AmpC inh detg – blocks E. coli AmpC beta-lactamase in detergent assay | AmpC hydrolysis of nitrocefin, absorbance 480 nm, 0.01% Triton | Potency, µM (doses to about 114 µM), for the others: top-dose activity change, negative = inhibition, most hits filed as inhibitors | 370,000 compounds, 0.041% hits | AID 485294;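 note: potency is the fitted concentration of half-maximal effect; 0% = no-compound wells and -100% = no-enzyme wells; nearly all actives have a fitted effect of over 25% in size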
# Target sequence (P00811 whole entry, looked up): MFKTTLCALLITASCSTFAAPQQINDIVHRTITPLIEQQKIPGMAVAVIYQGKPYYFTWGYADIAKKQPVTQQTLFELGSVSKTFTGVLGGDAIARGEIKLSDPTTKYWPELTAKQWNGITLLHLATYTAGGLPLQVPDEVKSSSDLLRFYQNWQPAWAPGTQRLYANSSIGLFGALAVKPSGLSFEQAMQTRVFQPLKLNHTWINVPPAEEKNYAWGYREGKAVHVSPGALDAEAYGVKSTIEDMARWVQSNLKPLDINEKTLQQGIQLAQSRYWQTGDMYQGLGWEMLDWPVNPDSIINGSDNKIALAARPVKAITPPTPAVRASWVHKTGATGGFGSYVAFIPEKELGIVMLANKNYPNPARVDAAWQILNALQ
#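 20 mM phosphate pH 7.0 + 0.01% (detergent screen) or 0.0001% Triton X-100; 5.3 nM AmpC reagent; cpd preinc 15 min RT; nitrocefin (800 uM stock) to start; A480 q20 s × 4 min; Activity was normalised to no-enzyme and no-compound control wells.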
# CHX counter – counter-screen for Shiga toxin inhibitors: cycloheximide protein synthesis inhibition | cell reporter, cycloheximide protein synthesis inhibition counterscreen | max response, % | 300,000 compounds, 12% hits | AID 2314; in the data active = max response mostly above about 13%, no sharp cut-off; inactive = mostly below about 14%; note: read at 38.3 µM for the half of the compounds with a filed dose; 0% is about no effect
# AmpC inh no detg – blocks E. coli AmpC beta-lactamase in detergent-free assay; P00811; AmpC nitrocefin hydrolysis, absorbance 480 nm, 0.0001% Triton; Potency, µM (top dose mostly 57.1 µM), without a hit: top-dose activity change, negative = inhibition, actives largely listed as inhibitors; 330,000 compounds, 0.52% hits; AID 485341;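 note: potency is the fitted concentration of half-maximal effect; plate controls were no compound for no effect and no enzyme for full effect; nearly all actives have a fitted effect of over 20% in size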
#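 AmpC (5.3 nM in the dispensed reagent) in 20 mM phosphate pH 7.0 with 0.01% (detergent screen) or 0.0001% Triton X-100 was preincubated with compounds for 15 min at room temperature. Nitrocefin was then added from an 800 uM solution, and hydrolysis was followed at 480 nm.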
# The depositor's hits bear a star; ? = inconclusive; nt = no result given; [ ] = another dose, or the depositor's remark. The entries come from a sample that favours hits as a whole. Unless noted, calls come from the whole dose curve; as a rule, active = well fitted curve in the direction sought with a large enough effect; inconclusive = small, poorly fitted or top-dose-only effect, or another doubt; inactive = no such curve, though single readings can be large; an effect the other way counts as inactive or inconclusive.
SMILES,Shiga toxin inh,SARS PLP yeast,AMA1-RON2 inh,AmpC inh detg,CHX counter,AmpC inh no detg
O=C(CSc1nc2ccccc2[nH]1)Nc1cccc(S(=O)(=O)N2CCOCC2)c1,-4.2,0.2%,0.8%,?,-1.0,?
Oc1ccc(Cl)cc1CN1CCN(Cc2ccccc2)CC1,14.3,0.2%,3.1%,-14.2%,-1.5,-12.4%
Cc1ccc(OCC(=O)N/N=C2\CCOc3c(C)cccc32)cc1,-6.3,-0.2%,4.8%,-15.2%,8.9,7.0%
Cc1cccc(NC(=S)N/C(=N/S(=O)(=O)c2ccccc2)c2ccccc2)c1,17.8*,-3.5%,23.4%,?,43.9*,-27.6%
CC1CCN(C(=O)CN(C)S(=O)(=O)c2cccc3nsnc23)CC1,-9.5,0.5%,2.5%,-14.8%,-0.5,0.8%
C[C@@H]1CC=C[C@H]2[C@H]1C(=O)N(Cc1ccccc1)[C@H]2c1ccc(-c2ccoc2)cc1F,-5.6,-14.2%,24.3%,0.2%,-1.4,-2.4%
CCc1c(CN2CCN(c3ccc(F)cc3)CC2)csc1C,nt,nt,nt,15.9%,nt,nt
Cc1ccccc1CN1CCC(n2nccc2NC(=O)c2ccc3c(c2)OCO3)CC1,33.7*,-0.6%,-6.8%,2.0%,20.7,-31.3%
COCCCNCCCOc1ccc(C(C)(C)c2ccccc2)cc1,-9.6,14.3%,-20.3%,2.4%,-3.9,-1.1%
c1nnc(NC2=NCCCCC2)s1,32.3,-2.7%,2.7%,2.3%,21.7*,-12.3%
Cn1ccnc1C1CCCCN1C(=O)c1cc(COc2ccc(F)cc2Cl)on1 (centres undefined),-12.0,-0.2%,-11.0%,-3.0%,-1.7,130.2%
Cc1cc(NC(=O)c2ccc(NC(=O)C(C)C)cc2)no1,77.1,-0.6%,-14.2%,0.1%,32.2,-30.5%
COC(=O)c1ccc(CNC(=O)/C=C/[C@H]2O[C@@H](n3cc(C)c(=O)[nH]c3=O)C[C@@H]2O)cc1,nt,nt,17.1%,nt,nt,nt
O=C(COC(=O)CCC(=O)c1ccc(F)cc1)NCc1ccco1,-13.1,-5.7%,17.5%,?,-3.1,-6.0%
COc1ccccc1OCCSc1ncnc2nc[nH]c12,18.9,-1.5%,-13.8%,-1.8%,-1.7,-2.8%
COc1ccc(-c2cc(C(C)=O)c(C)n2CCC(=O)Nc2cc(C)ccc2OC)cc1,nt,nt,nt,2.5%,nt,nt
CCNC(=O)c1c(O)c2c([nH]c1=O)CCCC2,-1.4,2.8%,0.5%,1.5%,7.1,-4.5%
CCC(=O)N(C)CCc1cc2c(c(OC)c1/C=N/Nc1ccc(C(=O)O)cc1)OCO2,36.4,-0.6%,0.2%,-2.2%,35.2*,-34.2%
CCOc1ccc(-c2noc(CSc3nnc(Cc4ccccc4)n3-c3cccc(C)c3)n2)cc1,nt,nt,nt,20.6%,nt,nt
CCOc1ccc(C(=O)Nc2nnc(S(=O)(=O)N3CCCCC3)s2)cc1,-3.7,?,11.1%,-1.4%,-11.3,-24.4%
O=C(c1cc(-c2ccc3c(c2)OCO3)on1)N1CCCCC1,54.8*,-7.8%,-16.1%,-16.8%,25.0*,-9.3%
Cc1cccc(CNc2ncnc3ccc(-c4cccnc4)cc23)c1,nt,-2.9%,nt,?,nt,-29.7%
CCc1ccc(NC(=O)N2CCCCCC2)cc1,87.2*,-6.3%,12.2%,3.3%,49.0*,-9.8%
CCSc1nc2ccccc2n1CC(=O)OC,13.6,1.2%,-6.5%,-7.7%,-1.0,-1.2%
COc1ccc(OCC(=O)Nc2ccc(C)cc2)cc1,59.8*,-11.2%,-4.5%,?,25.5*,-14.5%
SMILES,Shiga toxin inh,SARS PLP yeast,AMA1-RON2 inh,AmpC inh detg,CHX counter,AmpC inh no detg
Cc1ccc(/C=N/Nc2nc3ccccc3s2)o1,74.5*,-21.5%,-1.3%,?,43.1*,-32.6%
Cc1cccc(NC(=S)NNC(=O)c2ccc3c(c2)OCO3)c1,49.2*,-7.6%,73.9%,?,116.3*,-16.5%
O=C(Nc1ccc(Cl)cc1)Nc1cccc2nsnc12,113.9*,-6.9%,32.1%,-17.6%,63.6*,-44.9%
COc1ccccc1CNC(=O)C(CCSC)NS(=O)(=O)c1ccc2c(c1)oc(=O)n2C (centres undefined),42.5,-4.0%,-0.6%,-11.0%,52.2*,-2.1%
COc1ccc(Nc2oc(-c3ccc(Cl)cc3)nc2C#N)cc1,84.3*,4.1%,-1.7%,0.2%,30.4*,-32.8%
Cn1c(-c2ccc(Cl)cc2)cnc1NCc1cc2c(cc1[N+](=O)[O-])OCO2,-9.7,6.3%,?,-12.8%,-3.0,-34.5%
Cc1cccc(OCCn2cc(/C=N/NC(=O)c3ccncc3)c3ccccc32)c1,28.3*,?,27.8%,-10.4%,11.0*,52.3%
Cc1ccc(/C(C#N)=C\c2ccc(N3CCOCC3)o2)cc1,132.7*,-34.8%,-8.4%,0.6%,88.4*,83.2%
Cc1ccc(/C=N/Nc2nc(C(C)(C)C)cs2)o1,92.9*,0.4%,42.5%,-5.1%,45.7*,-53.1%
COc1ccc2nc(NC(=O)CCc3ccc(OC)c(OC)c3)sc2c1,29.6,-0.4%,-9.2%,-0.3%,30.3*,-4.1%
Cc1ccc(-c2nc(C#N)c(NCCc3ccccn3)o2)cc1,36.0,-8.6%,2.7%,?,16.5*,-1.9%
CC(C)CC1C(=O)N(Cc2cn(CCC3OCCCO3)nn2)CCS(=O)(=O)N1Cc1ccc(-c2ccc(F)cc2)cc1 (centres undefined),nt,nt,-18.3%,nt,nt,nt
CC(=NCCc1ccccc1)C1=C(O)CCC1=O,-2.8,2.7%,-1.2%,?,-0.5,-22.3%
COc1ccc2nc(NC(=S)N(C)C)sc2c1,68.5*,-17.1%,-15.8%,9.5%,46.6*,-14.5%
COc1ccc(OCc2cc(C(=O)N(C)CCC3CCOCC3)no2)c(Cl)c1,60.4*,-4.3%,-10.1%,-4.8%,31.6*,154.7%
O=C(Nc1ccc(O)cc1)c1c(O)c2c([nH]c1=O)CCCC2,146.2*,3.0%,16.2%,0.5%,44.4*,-38.4%
O=C(COc1ccc(OCc2ccccc2)cc1)NN=C1CCCC1,44.1,-13.6%,6.6%,-0.2%,12.7,29.5%
CN(C(=O)CSc1nc(-c2ccccc2)cs1)C1CCS(=O)(=O)C1 (centres undefined),37.3,0.4%,7.6%,-13.5%,11.0,-15.4%
O=C(OC1CCCCC1)c1ccc(NC(=O)c2ccco2)cc1,60.9*,-29.3%,3.0%,-13.6%,36.1*,-7.8%
COC(=O)c1ccc(NC(=S)N2CCCC2)cc1,25.9,3.5%,6.5%,?,8.2,-14.2%
O=c1c2c([N+](=O)[O-])cc([N+](=O)[O-])cc2nc2ccccn12,-12.2,9.0%,2.2%,?,-2.9,-26.7%
